Consider 87 compounds from PubChem BioAssay AID652067 (The Scripps Research Institute Molecular Screening Center, 2013).

Among all 370,000 compounds or so, about 5,400 (1.5%) were called active.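 Rule for the calls: active = activation above the mean of all tested compounds plus 3 SD (cut at about 5.5% in these data); inactive = the rest.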 For the sample, actives were picked, then their nearest neighbours and some compounds at random.

This test relates to DAF-12 nuclear receptor (Haemonchus contortus). The test is described as follows: H. contortus DAF-12 nuclear receptor activators, primary screen, cell-based, luminescence, HEK293, lit1-tk-luc reporter (AID 652067).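 Note: 100% = response to 3 µM Δ7-dafachronic acid high control.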 Conditions: HEK293 hcDAF-12 lit1-tk-luc reporter, at 6.8 µM, active compounds read high, 0% DMSO, 100% Δ7-dafachronic acid.
As for `CCOc1ccc(N(CC(=O)Nc2c(C)n(C)n(-c3ccccc3)c2=O)S(=O)(=O)c2ccc(Cl)s2)cc1`, the activation is -1% (inactive).

As for `COc1ccc(C2CC(c3cccs3)=NN2C(=O)COC(=O)c2cc3ccccc3cc2O)cc1OC` (configuration not stated), the activation was -1% (inactive).

Take `CNC(=O)c1sc(Nc2ccc(OCc3ccccc3)cc2)nc1C`: the activation was -3.73% (inactive). `C[C@H]1[C@H](c2ccccc2)Oc2cc(Br)ccc2S(=O)(=O)N1Cc1cccc(F)c1`: the activation is -0.73% (inactive). For `O=C(Nc1ccn(Cc2ccccc2)n1)c1n[nH]c([N+](=O)[O-])c1Cl`, the activation was 5.98% (active). On to `CC(C)(C)c1ccc(S(=O)(=O)NCC2CCN(C(=O)C(=O)c3cc4ccccc4o3)CC2)cc1`, for which the activation was -1.1% (inactive). As to `CN(CC(=O)Nc1cccc(F)c1)C(=O)C1CC(=O)N(CCc2ccccc2)C1` (configuration not stated), the activation is 6.61% (active). To `CC(C)(C)c1ccc(CSc2nnc(-c3cccs3)o2)cc1` belongs 1.61% (inactive); to `CCCCCN1CCCCC(NC(=O)C(C)CCC)C1=O` (configuration not stated), 0.16% (inactive); to `CCOC(=O)[C@]12CCCC3=C1N(CCC3)C(=O)[C@@H](CC(=O)NCc1cccs1)C2`, -2.04% (inactive). Turning to `C=CCn1c(=NC(=O)c2ccc(S(=O)(=O)N3CCCC3)cc2)sc2cc(NC(C)=O)ccc21`, the activation is -1.46% (inactive). For `COc1ccc(C2COC(=O)C2=N)c(NC(=O)c2ccccc2)c1` (configuration not stated), the activation is 8.16% (active). Turning to `O=C(NCCc1csc(-c2ccccc2)n1)c1ccccc1F`, the activation was -1.62% (inactive). To `NS(=O)(=O)c1ccc2nc(NC(=O)CS(=O)(=O)c3ccc(F)cc3)sc2c1` belongs 9.74% (active). Consider `N#Cc1c(C(F)(F)F)cc(-c2ccc(Cl)cc2)nc1SCC(=O)O`, for which the activation was 6.47% (active). Take `O=C1CCCCN1CCCC(=O)N1CCCC(Nc2ccc(F)cc2)C1` (configuration not stated): the activation is -0.38% (inactive). For `Cc1c(C(C)c2ccccc2O)[nH]c2ccccc12` (configuration not stated), the activation is 5.82% (active). With `CSc1ncccc1C(=O)OCC(=O)N1CCOCC1`, the activation was -1.11% (inactive). Take `Cc1cccc(C)c1NC(=O)COC(=O)c1c(C)nn(-c2ccccc2)c1C`: the activation is -1.2% (inactive). Take `N/C(=N\OC(=O)Cc1ccc([N+](=O)[O-])cc1)c1ccccn1`: the activation was 1.92% (inactive). Take `Cc1ccccc1CS(=O)(=O)Cc1ccc(C(=O)Nc2ccc(Cl)cc2)o1`: the activation is -6.56% (inactive). Regarding `COc1ccc(CCNC(=O)CSc2nc3c([nH]2)c(=O)n(C)c(=O)n3C)cc1`, the activation is -0.84% (inactive). As for `Cc1cc(C)n2ncc(C(=O)Nc3ccc4c(c3)OCCO4)c2n1`, the activation was -0.67% (inactive). As to `COCc1cc(N2CCN(C(=O)OC(C)(C)C)C[C@@H]2C)ccc1N1CCN(Cc2ccccc2)[C@H](C)C1`, the activation was -1.75% (inactive).

With `CC1CCN(C(=O)c2ncn3c2C(=O)N[C@@H](C)C3)CC1`, the activation was -0.73% (inactive). In the case of `CC(CCN1CCC(C(O)(c2ccccc2)c2ccccc2)CC1)Oc1ccc(C(F)(F)F)cc1` (configuration not stated) it was -0.22% (inactive); in that of `CC(NC(=O)COC(=O)c1ccc2ccccc2n1)c1ccccc1` (configuration not stated), 2.13% (inactive).

On to `COc1ccc(/C(O)=C2/C(=O)C(=O)N(c3nc(C)c(C)s3)C2c2ccco2)cc1` (configuration not stated), for which the activation was 1.96% (inactive).

For the compound `CC(=O)N1C[C@@H](CO)[C@@H](N(C)C(=O)C(C)(C)C)C[C@H]1c1ccccc1Br`, the activation is -0.9% (inactive). Regarding `Cc1nc(N=C(N)N)nc2c(C)cccc12`, the activation is 5.96% (active). For the compound `Cc1cccc(-n2c(O)c(C=Nc3ccccc3N)c(=O)[nH]c2=O)c1`, the activation is 6.08% (active). In the case of `COc1ccc(-c2csc(Cc3nc(O)cs3)n2)cc1`, the activation is 10.9% (active).

As to `COC(=O)[C@]12C[C@H](CC(=O)N3CCN(C(=O)C4CC4)CC3)C(=O)N(CCC3=CCCCC3)C1=C[C@H](C(C)C)O[C@@H]2C1CC1`, the activation is -1.23% (inactive). Regarding `CC(C)CNc1cccc2c1S(=O)(=O)N[C@H](C)CO2`, the activation was -1.2% (inactive). To `C=CCN1[C@H](CC(C)C)COc2cccc(N3CCCC3)c2S1(=O)=O` belongs 1.33% (inactive); to `COc1ccc(-n2c(COc3ccccc3)nnc2SCC(=O)Nc2ccc3c(c2)OCO3)cc1`, -3.31% (inactive). In the case of `CC(C)(C)C(=O)Nc1c(Br)c(C2CC2)nn1-c1ccccc1` it was -0.94% (inactive); in that of `Cc1c(Cl)cccc1NC(=O)Nc1ccc(C(=O)N2CCCC2)cc1`, -1.91% (inactive); in that of `O=C(NCCc1ccccc1)Oc1ccc(Cl)cc1`, 2.6% (inactive). Turning to `COC(=O)c1cc2c(N)c(C(=O)c3ccc(Cl)cc3)sc2nc1C(OC)OC`, the activation was 0.3% (inactive). With `COC(=O)[C@]12C[C@H](CC(=O)NCCCN3CCCC3=O)C(=O)N(CCc3ccc(OC)c(OC)c3)C1=C[C@H](COCc1ccccc1)O[C@@H]2C`, the activation was -0.83% (inactive). Turning to `Cc1c(Br)c([N+](=O)[O-])nn1CC(=O)N1CCN(Cc2ccccc2)CC1`, the activation was -0.25% (inactive). For the compound `O=C(Nc1cccc(F)c1)c1coc(=O)c(Br)c1`, the activation is 0.1% (inactive). As to `COCCCNC(=O)C[C@H]1C[C@@]2(C(=O)OC)C(=C[C@H](C(C)(C)C)O[C@@H]2C)N(Cc2ccc3c(c2)OCO3)C1=O`, the activation is -1.12% (inactive).

Regarding `Cc1ccc2nc(NC(=O)C3CSC4(C)CCC(=O)N34)sc2c1` (configuration not stated), the activation was -0.71% (inactive). Turning to `COC[C@@H]1CCCN1c1ccc2c(c1)O[C@H](C)CCN(C1CC1)S2(=O)=O`, the activation is -0.65% (inactive). On to `CC(C)C[C@H](NC(=O)CC1CCCC1)C(=O)N1CCC[C@H]1C(=O)NCc1ccccc1`, for which the activation was -1.97% (inactive).

Turning to `Cc1ccc(NC(=O)CNCc2ccccn2)cc1S(=O)(=O)N(C)C`, the activation was 0.26% (inactive). Regarding `O=C(O)c1ccccc1-c1ccccc1C(=O)NCCc1ccccc1`, the activation is -1.14% (inactive). As for `CCOC(=O)N1CCN(C(=O)C[C@H]2C[C@@]3(C(=O)OC)C(=C[C@H](C(C)(C)C)O[C@@H]3C)N(Cc3ccc(Cl)cc3Cl)C2=O)CC1`, the activation was -1.96% (inactive). On to `CCC(c1ccc(NC(=O)OC(C)(C)C)cc1)c1cc(OC)cc(OC)c1` (configuration not stated), for which the activation was -1.61% (inactive). As to `N#CCC[C@H]1CC[C@]2(CCCN(Cc3ccc(Cl)cc3)C2)O1`, the activation was -0.47% (inactive). To `O=C(Nc1cccc(C(=O)O)c1)/C(=C\c1ccccc1)NC(=O)c1ccc(Br)o1` belongs -0.49% (inactive); to `Cn1c(=NC(=O)C2CC2)sc2cc(F)cc(F)c21`, 7.5% (active); to `Cc1ccnc(-n2sc3ccccc3c2=O)n1`, 4.36% (inactive). In the case of `Cn1c(SCC(=O)NC2CCCCC2)nnc1-c1cc2ccccc2o1`, the activation was -0.36% (inactive).

Consider `COc1cccc(C(O)Cc2nc3ccccc3n2C)c1OC` (configuration not stated), for which the activation was -0.39% (inactive). Regarding `O=C(Nc1ccccc1)N1CCN(Cc2nc3ccccc3c(=O)[nH]2)CC1`, the activation is 0.3% (inactive). As to `CN(C(=O)COC(=O)c1cc(-c2ccco2)nc2ccccc12)C1CCS(=O)(=O)C1` (configuration not stated), the activation was 1.58% (inactive). In the case of `O=C(NCCOc1ccccc1)c1ccccc1F` it was 6.22% (active); in that of `C=CCN1C(=O)[C@@H](CC(=O)NCCCCc2ccccc2)[C@]2(C(=O)OCC)CCCCC/C=C/12`, -0.4% (inactive); in that of `Fc1ccccc1-c1cc2cc3c(cc2cn1)OCO3`, 5.75% (active). In the case of `COc1ccc(OC)c(-n2c(=S)[nH]c3cc(C(=O)N4CCCCC4)ccc3c2=O)c1` it was -1.94% (inactive); in that of `C[C@H]1CCC/C=C/C(=O)c2c(O)cc(O)cc2CC(=O)O1`, -4.76% (inactive); in that of `CC(C)(C)N1CC(c2nc3ccccc3n2Cc2ccc(F)cc2)CC1=O` (configuration not stated), 0.33% (inactive). In the case of `Cc1cccc(-c2nc3ccccc3c(=O)n2NC(=O)Cc2ccc(Cl)cc2)c1` it was 6.73% (active); in that of `Cc1ccc(C)c(C(C)NC(=O)C2CCCO2)c1` (configuration not stated), -1.93% (inactive); in that of `CCOC(=O)N1CCN(C(=O)C[C@@H]2C(=O)N(CCc3ccc(Cl)cc3)C3=CCCC[C@]32C(=O)OCC)CC1`, -4.47% (inactive). `COc1cccc(-n2c(=S)[nH]c3c(oc4ccccc43)c2=O)c1`: the activation is 5.86% (active). As for `CCOC(=O)Cn1c2c(n(-c3ccc(F)cc3)c1=O)C=C(c1ccccc1)[C@@H](C)C(C(=O)N(C)C1CCCCC1)=C2`, the activation was -0.1% (inactive). Consider `CCCCOCC1CN(CCCC)S(=O)(=O)c2c(Oc3ccc(F)cc3)cccc2O1` (configuration not stated), for which the activation is -1.09% (inactive).

Consider `CCC(=O)OCCCN1C(=O)CCC12CCC(c1ccccc1)CC2` (configuration not stated), for which the activation was -1.9% (inactive). For the compound `C=CCn1c(SCC(N)=O)nnc1-c1ccccc1OC`, the activation was -0.44% (inactive).

Regarding `CCc1c(C)nc2c(OC)cccc2c1Cl`, the activation is -0.4% (inactive). With `O=[N+]([O-])c1ccc2nc(-c3ccccn3)[nH]c2c1`, the activation is 5.76% (active). Turning to `CCOC(=O)CNC(=O)CSc1ncccc1-c1nc2ccccc2[nH]1`, the activation was 1.6% (inactive). For the compound `Cc1c(Cl)cccc1NC(=O)NCCCN1CCCC1=O`, the activation is -0.07% (inactive). `O=C(Nc1cccc(F)c1)c1cc(-c2ccco2)nc2ccccc12`: the activation was 5.67% (active). Regarding `COC(=O)c1ccc(CNC(=O)c2ccc3oc(C(C)C)nc3c2)cc1`, the activation was 0.43% (inactive). As for `COCn1c(C(O)c2ccccc2)cc2ccccc21` (configuration not stated), the activation is 6.22% (active). Regarding `COc1cc2ccccc2cc1C(=O)N(CCN(C)C)c1nc2c(F)cccc2s1`, the activation is 6.37% (active). With `COC(=O)C[C@@H]1CC[C@@H]2[C@@H](COc3ccc(NC(=O)Nc4ccc(F)c(F)c4)cc3C(=O)N2C)O1`, the activation is -4.16% (inactive). On to `COCCN(CCOC)S(=O)(=O)c1ccc(C(=O)Nc2nc3c(s2)CCc2ccccc2-3)cc1`, for which the activation is -3.08% (inactive). Consider `O=C(NC1CCCCN(Cc2cccc(C(F)(F)F)c2)C1=O)c1ccccc1I` (configuration not stated), for which the activation is -2.6% (inactive). In the case of `N#Cc1nc(N)nc(N(c2ccccc2)c2ccccc2)n1`, the activation is -1.6% (inactive). As to `CN(CCO)c1cccc2c1S(=O)(=O)N(Cc1cn(Cc3ccc(C(F)(F)F)cc3)nn1)Cc1ccccc1O2`, the activation was 1.99% (inactive). Regarding `CCOP1(=O)C=C(C(C)(C)C)OC1c1ccc(F)cc1` (configuration not stated), the activation is -0.68% (inactive).
